A short description of assay [1]: compounds binding Alexa647 anti-His antibody – biochemical, small-molecule microarray, 635 nm fluorescence, artefact control for SMM control protein annotation, primary screen (AID 1128).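 Note: score merges feature fluorescence with signal-to-noise for each printed compound spot.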 As to conditions: higher = more signal.
Assay [2] deals with Human papillomavirus type 1a E7 protein (residues 1-88). The experiment in a line: HPV1a E7 small-molecule binders, primary screen, biochemical, small-molecule microarray, residues 1-88, 635 nm (AID 1129). As to conditions: small-molecule microarray binding, fluorescence 635 nm; higher = more signal.
For assay [3], the target named is Focal adhesion kinase 1 (Homo sapiens) (UniProt Q05397). The experiment in a line: PTK2 protein binding on printed compound slides – biochemical, small-molecule microarray, 635/667 nm fluorescence, BSA, DTT, primary screen (AID 1130).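 Note: composite of spot emission at 667 nm and signal to noise over triplicate slides.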 As to conditions: 635 nm fluorescence, higher = more signal.
Chain of Focal adhesion kinase 1 (Homo sapiens) (Q05397 whole entry, looked up): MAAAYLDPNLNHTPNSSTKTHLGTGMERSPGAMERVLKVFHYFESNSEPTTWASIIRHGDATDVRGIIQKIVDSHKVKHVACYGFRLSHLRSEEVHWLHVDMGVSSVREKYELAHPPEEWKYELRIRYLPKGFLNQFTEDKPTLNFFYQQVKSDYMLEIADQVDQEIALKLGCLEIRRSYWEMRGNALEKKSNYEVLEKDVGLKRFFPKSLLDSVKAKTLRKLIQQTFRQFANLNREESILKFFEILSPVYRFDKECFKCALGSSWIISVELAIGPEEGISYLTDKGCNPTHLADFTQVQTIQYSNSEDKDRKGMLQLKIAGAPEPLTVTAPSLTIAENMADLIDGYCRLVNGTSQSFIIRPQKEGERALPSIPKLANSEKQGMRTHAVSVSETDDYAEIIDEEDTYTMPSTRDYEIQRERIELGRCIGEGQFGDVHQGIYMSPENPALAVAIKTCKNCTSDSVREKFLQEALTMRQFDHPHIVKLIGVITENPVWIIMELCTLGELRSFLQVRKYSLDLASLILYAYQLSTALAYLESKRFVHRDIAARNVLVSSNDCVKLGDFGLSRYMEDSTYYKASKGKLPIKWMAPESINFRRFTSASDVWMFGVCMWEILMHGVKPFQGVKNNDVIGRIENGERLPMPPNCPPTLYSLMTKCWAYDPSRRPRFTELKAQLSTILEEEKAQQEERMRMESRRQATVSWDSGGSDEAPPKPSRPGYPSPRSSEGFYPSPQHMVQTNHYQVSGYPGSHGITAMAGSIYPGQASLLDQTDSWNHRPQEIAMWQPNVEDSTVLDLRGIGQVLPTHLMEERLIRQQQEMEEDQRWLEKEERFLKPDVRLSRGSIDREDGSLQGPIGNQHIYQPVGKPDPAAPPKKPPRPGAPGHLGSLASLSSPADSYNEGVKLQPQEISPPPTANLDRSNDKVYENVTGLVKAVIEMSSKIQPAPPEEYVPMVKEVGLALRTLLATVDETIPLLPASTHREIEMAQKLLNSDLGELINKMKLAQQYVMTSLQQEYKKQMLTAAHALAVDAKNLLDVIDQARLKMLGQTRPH
The test system of assay [4] is Fibrinogen (Alexa647-labelled). The experiment in a line: Alexa647-fibrinogen binding to printed small molecules – biochemical, small-molecule microarray, 635/667 nm fluorescence, artefact control for SMM control-protein annotation, profiling panel (AID 1131).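 Note: z-score merges 667 nm fluorescence with per-spot signal-to-noise over triplicate slides.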 The note with it: fibrinogen-A647 binding fluorescence, higher = more signal.
Assay [5] has as its target Follistatin (Homo sapiens) (UniProt P19883). Put plainly: FST protein binding to printed compounds – biochemical, small-molecule microarray, 635/667 nm fluorescence, primary screen (AID 1132). The note with it: 635 nm fluorescence, higher = more signal.
Assay [6] addresses Fibroblast growth factor 2 (Homo sapiens) (UniProt P09038). The experiment in a line: basic fibroblast growth factor binding to printed compounds – biochemical, small-molecule microarray, 635/667 nm fluorescence, primary screen (AID 1133). The note with it: FGF2, fluorescence 635/667, higher = more signal.
A short description of assay [7]: JC-1 mitochondrial potential readout, lung cancer cells – cell-based, A549, JC-1 fluorescence, basal, 24 h, 100 nL, profiling panel (AID 1138).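 Note: A549 lung adenocarcinoma cells under basal conditions with no added stimulus; test concentration not given here.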 The note with it: higher = more signal.
A further assay relates to Lefty1. The experiment in a line: Lefty1 protein binding to printed compounds – biochemical, small-molecule microarray, 635/667 nm fluorescence, primary screen (AID 1139). As to conditions: fluorescence 635/667, higher = more signal.
Assay [8] deals with wheat germ agglutinin (Triticum aestivum), Alexa647-labelled. The experiment in a line: Alexa647-WGA lectin binding to printed small molecules – biochemical, small-molecule microarray, 635/667 nm fluorescence, artefact control for SMM control-protein annotation, profiling panel (AID 1140).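 Note: score merges 667 nm feature emission with signal to noise over triplicate slides.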 The note with it: WGA-A647 binding, 635 nm fluorescence, higher = more signal.
Assay [9] deals with Luciferin 4-monooxygenase (Photinus pyralis) (UniProt P08659). The experiment in a line: inhibition of purified Photinus pyralis luciferase – biochemical, luminescence, purified enzyme, 2006 set, primary screen (AID 1141).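 Note: cell-free assay with purified firefly luciferase at 100 ng per well in PBS; test concentration not given here.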 The note with it: purified firefly luciferase, SteadyGlo luminescence, 30 min; higher = more signal, called active from +8 up or from −8 down.
Chain of Luciferin 4-monooxygenase (Photinus pyralis) (P08659 whole entry, looked up): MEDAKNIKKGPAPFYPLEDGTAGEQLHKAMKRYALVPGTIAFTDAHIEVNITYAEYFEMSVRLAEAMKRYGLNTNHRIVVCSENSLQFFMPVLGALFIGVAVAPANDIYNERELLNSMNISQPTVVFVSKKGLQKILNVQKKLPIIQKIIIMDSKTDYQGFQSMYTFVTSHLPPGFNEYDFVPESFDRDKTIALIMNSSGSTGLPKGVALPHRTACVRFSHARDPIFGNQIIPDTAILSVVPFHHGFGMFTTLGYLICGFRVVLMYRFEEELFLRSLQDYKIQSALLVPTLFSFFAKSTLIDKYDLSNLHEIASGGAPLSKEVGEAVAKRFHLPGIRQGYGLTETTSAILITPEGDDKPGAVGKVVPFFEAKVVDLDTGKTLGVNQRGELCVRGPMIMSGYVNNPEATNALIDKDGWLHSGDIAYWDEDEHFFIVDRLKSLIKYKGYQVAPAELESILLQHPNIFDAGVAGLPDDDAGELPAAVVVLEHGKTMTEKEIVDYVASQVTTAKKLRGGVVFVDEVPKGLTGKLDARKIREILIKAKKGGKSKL

The source made the active and inactive calls.

Chain of Follistatin (Homo sapiens) (P19883 whole entry, looked up): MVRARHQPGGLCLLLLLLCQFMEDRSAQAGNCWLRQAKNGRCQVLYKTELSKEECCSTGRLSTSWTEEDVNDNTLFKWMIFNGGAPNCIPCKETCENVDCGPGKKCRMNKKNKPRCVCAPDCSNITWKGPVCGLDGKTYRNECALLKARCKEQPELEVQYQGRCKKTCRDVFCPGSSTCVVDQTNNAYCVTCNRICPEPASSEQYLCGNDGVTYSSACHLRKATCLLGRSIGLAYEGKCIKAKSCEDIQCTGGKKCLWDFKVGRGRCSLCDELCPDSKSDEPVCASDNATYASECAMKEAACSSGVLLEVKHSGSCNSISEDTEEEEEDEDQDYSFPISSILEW
Chain of Fibroblast growth factor 2 (Homo sapiens) (P09038 whole entry, looked up): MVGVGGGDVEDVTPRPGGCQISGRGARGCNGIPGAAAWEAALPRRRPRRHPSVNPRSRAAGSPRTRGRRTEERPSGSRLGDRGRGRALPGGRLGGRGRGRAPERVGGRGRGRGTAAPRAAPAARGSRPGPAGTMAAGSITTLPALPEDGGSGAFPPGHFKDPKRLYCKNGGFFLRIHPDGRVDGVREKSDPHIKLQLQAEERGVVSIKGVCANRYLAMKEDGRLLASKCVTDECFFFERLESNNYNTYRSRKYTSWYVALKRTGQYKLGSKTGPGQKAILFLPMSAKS

Take `O=C1OCC=C[C@H]2OC34C=CCN(c5ccc(Cl)cc5)C(=O)[C@H]3N(CCCCCCO)C(=O)[C@@H]4[C@@H]12` (stereo not given in full): the composite z-score in [1] was 1.41; in assay [2], -0.777; in assay [3], -0.209; in [4] it was -2.01; in assay [5], -1.57; in assay [6], -0.705. Also, the composite z-score in the assay with Lefty1 is -1.09; in [8], -0.892. Besides, the z-score is 1.82 in assay [7] and -0.71 (inactive) in assay [9].

For the compound `O=c1cccc(C=Cc2ccccc2)o1`, the composite z-score is -0.23 in [1]; -0.191 in [2]; -0.599 in [3]; -0.58 in assay [4]; -0.723 in [5]; -1.63 in assay [6]. In addition, the composite z-score is -0.282 with Lefty1 and -0.531 in assay [8]. Further, the z-score in [7] is 0.302; in assay [9] it was 1.35 (inactive).

For `[N-]=[N+]=NCc1ccccc1C[C@@]1(C(=O)N2CCOCC2)N=C(c2ccc(OCCCO)cc2)O[C@@H]1c1ccccc1CN=[N+]=[N-]`, the composite z-score worked out at 3.09 in [1]; 1.25 in [2]; 0.829 in [3]; 0.978 in assay [4]; 1.05 in [5]; 0.684 in assay [6]. Also, the composite z-score came to 0.365 in the assay on Lefty1 and 1.3 in assay [8]. Also, the z-score was 0.74 in assay [7] and -0.832 (inactive) in assay [9].

Consider `COC(=O)c1ccc(C23CC2(C(NP(=O)(c2ccccc2)c2ccccc2)c2ccccc2)C3)cc1` (stereo not given), for which the composite z-score in assay [1] was 2.12; in assay [2] it was 1.14; in assay [3], 1.2; in assay [4] it was 0.984; in assay [5] it was 1.11; in [6] it was -0.575. Also, the composite z-score in the assay with Lefty1 is -0.414; in [8], 1.15. Further, the z-score is 2.44 in assay [7] and -5.98 (inactive) in assay [9].

As to `CN1C(=O)C2C(C1=O)C1C=C(CCCO)C2C(c2cccs2)N1C` (stereo not given), the composite z-score in [1] is 0.121; in [2] it was -0.612; in assay [3], -0.0834; in [4], -0.234; in assay [5], 0.143; in [6], 0.0096. The values for the composite z-score (with Lefty1; in assay [8]) were -0.76 and -0.1, respectively. Moreover, the z-score was 1.15 in assay [7] and -0.39 (inactive) in assay [9].

For the compound `C=CCC(OC(C)=O)[C@@H]1[C@@H](N(Cc2ccc(-c3cccc(C(F)(F)F)c3)o2)C(=O)c2ccc(C)cc2)c2cc(OCCCO)ccc2N1C(=O)c1ccc(-c2ccccc2)cc1` (stereo not given in full), the composite z-score in [1] was -0.488; in [2], -0.626; in assay [3], 0.134; in assay [4] it was -0.238; in [5], 0.65; in assay [6], 0.0875. Besides, the figures for the composite z-score (in the assay with Lefty1; in assay [8]) were 0.899 and 0.639, respectively. Moreover, the z-score in assay [7] was 2.31; in assay [9], -1.4 (inactive).

Turning to `CN(C)CCCCCCNC(=O)[C@H]1C[C@H]2C(=O)N[C@@H](CCCCN)C(=O)N2[C@H]1c1ccc(O)cc1`, the composite z-score in assay [1] was 3.12; in assay [2], 1.31; in assay [3] it was -0.108; in assay [4] it was 0.953; in assay [5], 1.44; in [6], 1.61. Further, the composite z-score is 1.75 in the assay with Lefty1 and 1.36 in assay [8]. In addition, the z-score was 0.868 in [7] and -0.62 (inactive) in assay [9].

On to `CCCCCCCCCCC(O)C1C=CC2C(=O)N(Cc3ccccc3)C(=O)C2N1n1cnnc1` (stereo not given), for which the composite z-score was -0.244 in assay [1]; 0.812 in assay [2]; 0.656 in assay [3]; 0.532 in assay [4]; -0.238 in [5]; -0.982 in assay [6]. Besides, the values for the composite z-score (in the assay with Lefty1; in assay [8]) were 0.486 and 0.493, respectively. In addition, the z-score in [7] was -1.27; in assay [9] it was 0.892 (inactive).

With `O=c1cccc(CCc2ccccc2)o1`, the composite z-score in assay [1] was 1.24; in assay [2] it was 0.741; in assay [3], 0.675; in [4], -0.229; in [5] it was 0.641; in assay [6] it was 0.257. Moreover, the composite z-score is 0.593 in the assay on Lefty1 and 0.211 in [8]. Moreover, the results for the z-score in assay [7] and in assay [9] were 0.426 and 0.0302 (inactive), respectively.

As for `CN1C(=O)C2C=CC(C(O)c3ccccn3)N(Nc3ccccc3)C2C1=O` (stereo not given), the composite z-score in assay [1] is 0.621; in [2] it was 0.302; in assay [3], -0.187; in assay [4], 1.03; in assay [5] it was 0.563; in [6], 0.213. Further, the results for the composite z-score (in the assay on Lefty1; in [8]) were 0.125 and 0.489, respectively. Moreover, the z-score is -0.633 in [7] and -1.12 (inactive) in assay [9].

Turning to `CC(C)C(=C=CC[C@H](O)c1cccc(OCCO)c1)C[C@H](O)COCc1ccccc1`, the composite z-score is 0.366 in assay [1]; 0.165 in [2]; 0.107 in assay [3]; 0.637 in assay [4]; 0.235 in assay [5]; 0.562 in assay [6]. Also, the figures for the composite z-score (in the assay with Lefty1; in [8]) were 0.554 and -0.0699, respectively. The results for the z-score in [7] and in assay [9] were -0.241 and 0.209 (inactive), respectively.

Take `O=C1O[C@H](c2ccccc2)[C@H](c2ccccc2)N2[C@H]1[C@@H](C(=O)Nc1nc3ccccc3s1)[C@]1(C(=O)Nc3ccccc31)[C@H]2c1ccc(O)cc1`: the composite z-score in [1] turned out to be 0.156; in assay [2], 1.24; in [3], 0.19; in [4], 0.921; in [5] it was 1.32; in [6] it was 1.47. Further, the composite z-score in the assay with Lefty1 worked out at 1.08; in assay [8], 0.705. In addition, the z-score was -2.12 in [7] and -0.647 (inactive) in assay [9].

For `Cc1ccc(S[C@]2(C(=O)NC3CC3)CC(=O)N(Cc3ccccc3)[C@@H]2c2ccc(CO)cc2)cc1`, the composite z-score is 0.116 in assay [1]; -0.663 in assay [2]; -0.526 in [3]; -0.816 in [4]; -0.432 in assay [5]; -0.596 in assay [6]. For the same compound, the composite z-score in the assay with Lefty1 was -0.663; in assay [8], 0.222. Moreover, the z-score in [7] is 0.424; in assay [9], -0.585 (inactive).

On to `CCOC(=O)C[C@H]1[C@H](OC(=O)Cc2ccc3c(c2)OCO3)[C@@H](NC(=O)c2ccc(-c3ccccc3)cc2)c2cc(OCCCO)ccc2N1C(=O)c1ccccc1`, for which the composite z-score in assay [1] stood at 0.18; in [2], 1.06; in assay [3], 0.356; in assay [4], 0.672; in [5], 0.526; in [6], 0.685. Besides, the composite z-score in the assay on Lefty1 was determined as 0.419; in [8] it was 0.507. Besides, the z-score in assay [7] is 2.42; in assay [9], -1.16 (inactive).

`O=C1[C@]2(CO)C=C(Br)[C@@H](C[C@@H]2c2ccccc2)[C@@]12CO2`: the composite z-score is 0.123 in assay [1]; -0.769 in assay [2]; -0.0687 in assay [3]; 0.262 in assay [4]; 0.518 in [5]; 0.118 in assay [6]. The composite z-score amounted to 0.748 in the assay with Lefty1 and 0.492 in [8]. For the same compound, the values for the z-score in [7] and in assay [9] were 0.116 and 0.969 (inactive), respectively.

Regarding `Cc1ccc(S[C@]2(C(=O)NCc3ccccc3)CC(=O)N(Cc3ccccc3Cl)[C@@H]2c2ccc(CO)cc2I)cc1`, the composite z-score was 2.92 in assay [1]; -0.162 in assay [2]; -0.0602 in assay [3]; 0.999 in [4]; 0.0508 in assay [5]; -0.871 in assay [6]. Also, the figures for the composite z-score (with Lefty1; in assay [8]) were -0.366 and 0.947, respectively. The values for the z-score in assay [7] and in [9] were 0.00439 and 0.831 (inactive), respectively.

Regarding `Cc1ccccc1C(O)C1C=CC2C(=O)N(C)C(=O)C2N1Nc1ccccc1` (stereo not given), the composite z-score in assay [1] is 1.23; in [2] it was 1.16; in assay [3], 0.175; in assay [4] it was 1.01; in assay [5] it was 0.459; in [6] it was -0.462. Moreover, the composite z-score was -0.395 in the assay on Lefty1 and 1.38 in assay [8]. The values for the z-score in [7] and in assay [9] were 0.0888 and 0.292 (inactive), respectively.
